Assay results: ChEMBL document CHEMBL3433997, “St. Jude Leishmania screening dataset” (2016)

Biological target: Solute carrier family 2, facilitated glucose transporter member 1 (Homo sapiens) (UniProt P11166)
Experiment: ST_JUDE_LEISH: Cytotoxicity at 2uM final concentration against transgenic Leishmania Mexicana promastigotes LmGLUT1 that are glucose transport deficient and complemented with the human glucose transporter GLUT1. Activity is measured by DNA content using SYBR green in vitro
Format: functional

Chain of Solute carrier family 2, facilitated glucose transporter member 1 (Homo sapiens) (P11166 whole entry): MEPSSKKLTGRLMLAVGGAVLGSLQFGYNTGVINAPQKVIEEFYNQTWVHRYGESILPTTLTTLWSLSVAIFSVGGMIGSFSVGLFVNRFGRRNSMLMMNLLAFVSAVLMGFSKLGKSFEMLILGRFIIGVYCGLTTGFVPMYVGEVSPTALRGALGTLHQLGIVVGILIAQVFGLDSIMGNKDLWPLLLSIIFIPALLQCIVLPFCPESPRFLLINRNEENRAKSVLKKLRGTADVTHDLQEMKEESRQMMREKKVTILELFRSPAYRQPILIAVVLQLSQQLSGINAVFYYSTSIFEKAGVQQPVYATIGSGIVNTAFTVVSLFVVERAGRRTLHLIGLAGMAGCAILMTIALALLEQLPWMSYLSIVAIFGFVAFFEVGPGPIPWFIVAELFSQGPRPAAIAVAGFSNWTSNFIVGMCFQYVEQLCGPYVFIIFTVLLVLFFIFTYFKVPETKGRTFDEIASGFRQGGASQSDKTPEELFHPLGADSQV

Compound	inhibition [%]
CCN1CCN(c2ccc(NC(=O)c3cc4c(C)nn(-c5ccccc5)c4s3)cc2C)CC1	1.44
COc1ccc2nccc([C@@H](O)CN3CCC(NC(=O)Cc4ccc(Br)c5ccccc45)CC3)c2c1	3.72
COc1cc(Cc2cnc(N)nc2N)cc(OCCCN2C(=O)c3ccccc3C2=O)c1OC	4.68
Cc1cnc(CN(Cc2ccc(-c3ccc(CNCCc4ccc(S(C)(=O)=O)cc4)cn3)cc2)C(=O)c2nn(-c3ccccc3)nc2C)cn1	5.03
OCCN1CCN(Cc2cccc(-c3ccc(-c4nc5cc(C(F)(F)F)ccc5[nH]4)cc3)c2)CC1	5.08
Cc1ccccc1C1CCN(C2CCC(NC(=O)/C=C/c3cc(F)cc(F)c3)CC2)CC1 (stereo not given)	-1.34
Cc1c(S(=O)(=O)Nc2ccc3ccn(CCN(C)C)c3c2)sc2ccc(Cl)cc12	-0.44
CC[C@@H]([C@@H](Cc1cc2ccccc2s1)C(=O)N[C@@H](CCCCNC(=O)OCc1ccccc1)C(=O)Nc1ccccn1)N(O)C=O	5.52
Nc1nc(N)c2c(ccc3c2ccn3CC2CC2)n1	2.11
CC(C)CNCc1ccc(-c2ccccc2CN(C(=O)NCCc2ccccc2)C2CCN(Cc3ccccc3)CC2)cc1	1.25
CCc1cccc(OCCCON2C(=N)N=C(N)NC2(C)C)c1	7.55
O=C(NCCCCN1CCC2c3cccc(O)c3CCC21)c1ccc(-c2ccccc2)cc1 (stereo not given)	6.05
Cc1nnc2c(NC(=O)NC3CCCC3)cc3ccc(-c4cccc(CN(C)C)c4)cc3n12	2.19
COc1ccccc1C1CCN(C2CCC(NC(=O)c3cc(-c4ccc(Cl)cc4)cs3)CC2)CC1 (stereo not given)	-0.61
CCOc1cc(C2C(C(=O)OC(C)C)=C(C)NC3=C2C(=O)CC(c2ccc(Cl)cc2)C3)ccc1OC(C)=O (stereo not given)	6.58
COc1cc2nc(N3CCN(C(=O)c4ccco4)CC3)nc(NCc3ccccc3)c2cc1OC	14.9
O=C(Nc1ccc(Cl)cc1C(=O)Nc1ccncc1)c1ccc(Cl)cc1Cl	6.71
CC(=O)Nc1ccc(Nc2c3ccccc3nc3ccccc23)cc1	8.17
COc1ccccc1CCNc1nc(C)cc(N[C@@H](Cc2ccccc2)C(=O)NCCc2ccccc2)n1	7.15
COc1cccc2cc(C(=O)N[C@@H](CC(C)C)C(=O)N[C@H](/C=N/NC(=O)c3ccccc3)Cc3c[nH]cn3)oc12	2.75

Compound	inhibition [%]
N=C(N)Nc1ccc(OCCCCCOc2ccc(NC(=N)N)cc2Br)c(Br)c1	4.63
COc1cccc2c(NN=Cc3ccccc3Cl)cc(C)nc12	48
O=C(Nc1cccc(CN2CCN(C(=O)c3cccs3)CC2)c1)c1cccs1	2.53
O=C(Nc1ccc(C(=O)Nc2cccc(C3=NCCN3)c2)cc1)Nc1ccc(C2=NCCN2)cc1	-1.17
CN1CCC(C(=O)Nc2cccc(-c3ccc(-c4nc5cc(C(F)(F)F)ccc5[nH]4)cc3)c2)CC1	4.82
CC(=O)N(C)c1cccc(C(=O)Nc2cccc(-c3cccc(-c4nc5cc(C(F)(F)F)ccc5[nH]4)c3)c2)c1	12.3
CN(C)c1ccc(-c2csc(C(=O)NCC3CCN(CCC(C)(C)C)C3)c2)cc1 (stereo not given)	-0.84
COc1cc2nc(N3CCC(CNC(=O)c4ccc(-c5ccc(Cl)cc5)cc4)CC3)nc(N)c2cc1OC	9.23
CN1CCN(c2ccc(Nc3c4ccccc4nc4ccccc34)cc2)CC1	7.02
CCNc1cc(C(=O)N[C@@H](Cc2ccccc2)[C@H](O)CNCCc2ccccc2)cc(N2CCCC2=O)c1	0.28
CC=CCON1C(=N)NC(=N)NC1(C)C	1.93
CC(C)n1nc(C(=O)N2CCN(c3ccccc3)CC2)c2ccccc2c1=O	1.27
COc1cc(OC)cc(-c2nn(-c3ccc([N+](=O)[O-])cc3C#N)c(=S)n2Cc2ccco2)c1	0.03
CCCC(=O)Nc1ccc(OCCCN(Cc2cccc(C(F)(F)F)c2)c2ccc(C#N)c(C(F)(F)F)c2)cc1	2.19
Cc1ccccc1CN1CCCN(Cc2ccc(C(=O)Nc3ccc(Cl)cc3)cc2)CC1	7.5
CCNc1cc(C(=O)N[C@@H](Cc2cccc(F)c2)[C@H](O)CNC(C)CCCC(C)C)cc(N2CCCCS2(=O)=O)c1 (stereo not given in full)	1.15
O=C(NCC1CN(Cc2ccc(N3CCCC3)o2)CCCO1)c1ccc2c(c1)OCO2 (stereo not given)	-0.31
COc1ccc(OC)c(Cc2cnc3nc(N)[nH]c(=O)c3c2C)c1	3.38
Cc1ccc(F)c(CN2CCC(N3CC(c4ccccc4)(c4ccccc4)OC3=O)CC2)c1Cl	10.4
CS(=O)(=O)Nc1cccc(-c2cnc3[nH]cc(-c4ccc(C(=O)O)cc4)c3c2)c1	0.37
